# Reference: ChEMBL document CHEMBL3988442, “University of Dundee, Small-Polar-MMV Screening Library” (2021)
# In all, about 69,000 compounds went through this assay and about 950 (1.4%) showed an effect of 50% or more. Only a selection was taken, and strong results are over-represented in it overall.
# Test system: Mycobacterium tuberculosis
# Assay: Cornell M. t heat shock assay; note: in the data most compounds retested in dose-response had high values
# Assay type: functional, organism-based
# Parameters: dose or concentration left out as unconfirmed
row,SMILES,Percent Effect [%]
1,Cc1cccc(=O)n1CCCNc1nc(N(C)C)nc2c1CCNC2,44.77
2,CCCc1noc(CCC(=O)NC(C)c2nnc3n2CCCCC3)n1 (configuration not stated),-4.52
3,Fc1ccc(-c2n[nH]cc2CNCCn2cccn2)cc1,11.69
4,COCCN(C)c1ccc(NCc2ccsc2)nc1,90.49
5,O=C(O)C(F)(F)F.O=C(O)C(F)(F)F.c1cncc(CN2CC[C@H]3O[C@@H](COCC4CCOCC4)CC[C@H]32)c1,-5.632
6,O=CO.c1cc2nccc(CC3CCCN(Cc4c[nH]cn4)CC3)c2cn1 (configuration not stated),-8.502
7,CCc1cnc(CN(C)C2CCN(CCc3cccs3)C2)o1 (configuration not stated),-5.267
8,Clc1ccc(C2(CNC3=NCCN3)CCCCC2)cc1.I,77.48
9,COCC(=O)NC1CC2(CCN(Cc3ccco3)CC2)c2ccccc21.O=C(O)C(F)(F)F (configuration not stated),-0.75
10,Clc1ccccc1C1(c2ccnc(-c3ncccn3)n2)CCNCC1,-0.2715
11,CN1CCN(c2ccc3ccc(C(=O)N4CCCCO4)cn23)CC1.O=C(O)C(F)(F)F,28.6
12,COc1ccccc1[C@@H]1CN(Cc2ccncc2)C[C@H]1C(=O)O,45.83
13,Cc1cc(C)nc(N2CCCC(C(=O)Nc3n[nH]c(C(C)C)n3)C2)n1 (configuration not stated),13.11
14,O=C(O)C(F)(F)F.O=C(O)C(F)(F)F.O=C(O)C(F)(F)F.c1cc(CN2C[C@@H]3OCCN(CC4CCCO4)[C@@H]3C2)ccn1 (some centres not stated),-18.75
15,O=C(C1CC1)N1CCN(Cc2ccncc2)c2ncccc2C1.O=C(O)C(F)(F)F.O=C(O)C(F)(F)F,-4.601
16,CCn1cncc1CN1CCN(CC2(c3ccc(C)cc3)CC2)CC1.Cl,-24.04
17,CCCc1nc(CN2CCCC(Cn3cncn3)C2)no1 (configuration not stated),-9.9
18,Cc1ccoc1C(=O)N1CCn2nnc(COc3cccnc3)c2C1.O=C(O)C(F)(F)F,-27.69
19,Cl.FC(F)(F)c1ccc(-c2cnc(C3CCCN3)cn2)cc1 (configuration not stated),-8.787
20,CCc1nnc(CN(C)Cc2cccc(C(=O)Nc3ccnn3C)c2)o1,2.892
21,Cc1cc(=O)n(CC(=O)NCCC(C)C)c(-c2cccc(Cl)c2)n1,9.879
22,CS(=O)(=O)N1CCCC(c2nc(-c3ccccc3)c[nH]2)C1 (configuration not stated),-20.18
23,Cc1oncc1C(=O)N[C@@H]1CN(CC2CC2)C[C@@H]2CCCO[C@@H]21.O=C(O)C(F)(F)F,28.88
24,c1ccc2sc(N3CCCN(c4ncnc5c4CCNC5)CC3)nc2c1,53.45
25,O=C(CC1CC1)N[C@@H]1CN(Cc2ccoc2)C[C@@H]2CCCO[C@@H]21,-3.487

row,SMILES,Percent Effect [%]
1,CC(C)n1cnc2ccc(NC(=O)CCCn3cccn3)cc2c1=O,-15.69
2,COCCC(=O)N1CCOCC2(CCN(Cc3cccs3)C2)C1.O=C(O)C(F)(F)F (configuration not stated),-16.95
3,Cc1cccc(CN2CCC3(CC2)NC(=O)CC3c2ccccc2)n1.O=C(O)C(F)(F)F (configuration not stated),-4.61
4,CCN1C[C@H]2[C@@H](C1)N(C(=O)Cc1ccsc1)CC[C@H]2OC.O=C(O)C(F)(F)F,-3.863
5,O=C(O)C(F)(F)F.O=C(c1cnccn1)N1CC2(CCN(Cc3ccsc3)C2)C1,-14.16
6,Cc1n[nH]c(C)c1CCC(=O)N[C@@H]1CCC[C@@H](Oc2ccccc2)[C@@H]1O,-15.12
7,Cc1nc(C2(O)CCCNCC2)sc1CCOc1ccccc1F.Cl (configuration not stated),-4.166
8,Cc1nc[nH]c1CN1C[C@@H]2CC[C@H](C1)N(C(=O)CCn1cncn1)C2,2.899
9,Cc1nc(NC(C)C)nc2c1CN(Cc1nccn1C)CC2,12.34
10,CN(C(=O)C1CCOCC1)[C@@H]1CCC[C@@H](N2CCOCC2)[C@@H]1O,-10.17
11,COc1ccccc1CCN(C)Cc1nc(N)nc(N(C)C)n1,10.83
12,CSCC(C)C(=O)NCc1c(C)nc2cc(=O)[nH]n2c1C (configuration not stated),9.376
13,O=C(NCc1cnc2n1CCN(CC1CC1)C2)C1CC1.O=C(O)C(F)(F)F,-32.01
14,Fc1cccc(N2C[C@H]3CCN(c4cccnc4)C[C@H]3C2)c1.O=C(O)C(F)(F)F,98.87
15,O=C(CCn1c(=O)oc2ccccc21)NCC(O)c1ccc(Cl)cc1 (configuration not stated),-3.948
16,Nc1cc(N2CCCC(COc3ccc(F)cc3)C2)ncn1 (configuration not stated),-15.24
17,CCOCCCn1c(NC(=O)c2scnc2C)nc2ccccc21,84.26
18,CC(C1CCN(Cc2ccc(OC(F)F)cc2)CC1)N1CCOCC1 (configuration not stated),96.37
19,CN(Cc1ccco1)[C@@H]1CN(Cc2ccco2)[C@@H]2CCCO[C@H]12.O=C(O)C(F)(F)F.O=C(O)C(F)(F)F,13.61
20,COc1ccc(-c2nnc(SC(C)C(=O)NCC(C)C)[nH]2)c(OC)c1 (configuration not stated),21.58
21,CC(C)N1CCC2(C=C(C(=O)NC3CC3)c3ccccc32)CC1.O=C(O)C(F)(F)F,-2.25
22,CC(=O)N1N=C(c2ccccc2)OC1C(=O)NCCc1ccc(Cl)cc1 (configuration not stated),7.805
23,Cl.NCC1CCC(c2c(C(=O)NCCO)sc3ccccc23)CC1 (configuration not stated),85.23
24,COCCNc1nc(-n2nc(C)cc2C)nc2sc3c(c12)CCCC3,40.33
25,CNc1cc(C)nc(C2CCN(CCO)CC2)n1,-3.64

row,SMILES,Percent Effect [%]
1,CC(=O)c1ccc(NC(=O)NC(C(=O)N(C)C)C(C)C)cc1 (configuration not stated),30.77
2,CN(C)C(=O)C1(C)CN(Cc2cn(C)c3ccccc23)CCO1 (configuration not stated),54.51
3,Cc1ccc(-c2nc(CNC(C)CCO)[nH]c2-c2ccccn2)cc1 (configuration not stated),77
4,Cc1cccc(C(=O)N2CCn3cnc(COCC4CC4)c3C2)c1,29.98
5,CC1c2ncc(CNC(=O)C3CC3)n2CCN1CC1CCC1.O=C(O)C(F)(F)F (configuration not stated),-0.1216
6,CC(C)c1nc2c(n1C)CCN(Cc1nc(-c3ccsc3)no1)C2,103.5
7,Cc1cc(C[C@@H]2CCC[C@H]2NCc2cc(F)ccc2F)on1.O=C(O)CC(O)(CC(=O)O)C(=O)O,-16.01
8,Cl.NCc1cc(-c2ccccc2)n2nccc2n1,-2.564
9,CC(C)CC(NCc1cccs1)c1ccccn1 (configuration not stated),99.48
10,CN(C)CC(=O)N1CCc2sc(C(=O)N3CCN(C)CC3)cc21,17.23
11,COCCCNC(=O)Cn1c(-c2cccc(Cl)c2)nc(C)cc1=O,10.79
12,Cc1ncsc1C(=O)NCCn1nc(C2CCNC2)c2cccnc21.Cl (configuration not stated),-3.491
13,CC(C)c1cc(C(=O)NC2CCN(CC(N)=O)CC2)nn1C(C)(C)C,17.37
14,COc1cccc(CN2CCc3nc4ccsc4c(=O)n3CC2)c1.Cl,-5.651
15,O=C(O)C(F)(F)F.O=C(O)C(F)(F)F.c1csc(CN2C[C@@H]3COC[C@]3(COCc3ccncc3)C2)c1,-17.61
16,Cn1ncc2c(NCCn3cccc3)nc(C3CCCC3)nc21,-24.81
17,Cc1ccc(CN(CCN(C)C)Cc2ncc[nH]2)s1,-11.95
18,CCOCC1c2c(ncn2C)CCN1C(=O)c1cscn1 (configuration not stated),57.96
19,NC(=O)NC(=O)CCN1CCN(c2nccs2)CC1,101.5
20,CCc1ccc(CN(C/C=C/c2ccccc2)CCOC)nc1,98.48
21,Cn1ncc2c(=O)[nH]c(CN3CCCC3c3cccs3)nc21 (configuration not stated),80.29
22,Cc1cccnc1N1CC2(CCN(Cc3cnn(C)c3)C2)C1.O=C(O)C(F)(F)F.O=C(O)C(F)(F)F,-17.77
23,CCOCC(=O)Nc1cccnc1-n1ccnc1C,3.015
24,O=C(CN1CCOC(CNc2cccnn2)C1)NCc1cccs1 (configuration not stated),104.8
25,c1ccc(CN2C[C@H]3CC[C@@H]2CN(Cc2nnc(C4CC4)o2)C3)cc1,-5.775

row,SMILES,Percent Effect [%]
1,Cc1nc(CN2CCO[C@@H]3CN(Cc4cccs4)C[C@@H]3C2)cs1.O=C(O)C(F)(F)F.O=C(O)C(F)(F)F,-15.47
2,Cc1ccc(-n2nnc(C(=O)NCC3CCCCC3)n2)cc1,10.71
3,O=C(O)C(F)(F)F.c1csc(CN2CCn3c(Cn4cncn4)cnc3C2)n1,-82.66
4,CN1CCCN(C(=O)c2cnsn2)c2cc(Cl)ccc21,-8.8
5,CCCc1nc(NCCCO)c2c(n1)c(C)nn2CC,24.94
6,COc1ccc(CN2CC(=O)N(c3ccc(C)cc3)CC2C)cc1O (configuration not stated),-4.116
7,COc1ccc(CN(Cc2cncn2C)CC2CCCO2)cc1OC.O=C(O)CC(O)(CC(=O)O)C(=O)O (configuration not stated),-6.379
8,CC(C)N1CCC(CNCc2c[nH]nc2C(C)(C)C)C1 (configuration not stated),82.49
9,N#Cc1ccc(N2CCC3(CC2)CC(N2CCOCC2)CO3)cc1.O=C(O)C(F)(F)F (configuration not stated),25.96
10,CC(=O)N(C)[C@H]1CC[C@]2(CC1)CNC(=O)c1cc(C)ccc1O2,5.316
11,CCOC(=O)NCc1nn(CCN2CCCC2)c(=O)c2ccccc12,74.86
12,Cc1ccc(CN(CCCn2ccnc2)Cc2c(F)cccc2F)s1.O=C(O)CC(O)(CC(=O)O)C(=O)O,103.6
13,CCn1cc2c(n1)CN(Cc1nccs1)CC2COCC1CC1.O=C(O)C(F)(F)F (configuration not stated),3.982
14,CS(=O)(=O)N1CCN(C(=O)CCC2CCCO2)CC1 (configuration not stated),9.25
15,COc1ccc(CN2CCC3(CC2)CCN(CC(=O)N(C)C)C3=O)cc1.O=C(O)C(F)(F)F,1.282
16,c1cnn(CC2CCCCN2c2ncnc3ccsc23)c1 (configuration not stated),-40.74
17,Cn1ccc(C(=O)N2CCC3(CCN3c3ncccn3)C2)n1.O=C(O)C(F)(F)F (configuration not stated),24.82
18,O=C(O)C(F)(F)F.O=C(O)C(F)(F)F.c1cc(-c2ccc3nc(C4CCN(CC5CC5)CC4)nn3c2)ccn1,-27.27
19,CC(CCSc1ccccc1)N1CCN(C(=O)c2cccs2)CC1 (configuration not stated),96
20,COCCN(CCc1ccccc1)Cc1nc2c(cnn2C)c(=O)[nH]1,50.74
21,CCc1ccc(C(C)NCc2nccn2Cc2ccccc2)o1 (configuration not stated),91.1
22,Cc1oncc1C(=O)NCc1cc(=O)n2c(n1)CN(CC1CC1)CCC2.O=C(O)C(F)(F)F,-32.57
